From PubChem
This is a sample that favours compounds with a hit; in the whole collection about 2.4% have one here.
D2 PAM-1: HTS Assay for Positive Allosteric Modulators of the Human D2 Dopamine Receptor: Primary Screen for Potentiators | HEK293 T-REx D2, calcium flux, EC20 dopamine potentiation | potentiation, % at 10 µM | 0.34% of 340,000 active | AID 485347, 2010;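 active = potentiation over 3 SD above the plate norm, cut at about 30% in these data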; note: 0% is about no effect
Target sequence (P14416 whole entry, looked up): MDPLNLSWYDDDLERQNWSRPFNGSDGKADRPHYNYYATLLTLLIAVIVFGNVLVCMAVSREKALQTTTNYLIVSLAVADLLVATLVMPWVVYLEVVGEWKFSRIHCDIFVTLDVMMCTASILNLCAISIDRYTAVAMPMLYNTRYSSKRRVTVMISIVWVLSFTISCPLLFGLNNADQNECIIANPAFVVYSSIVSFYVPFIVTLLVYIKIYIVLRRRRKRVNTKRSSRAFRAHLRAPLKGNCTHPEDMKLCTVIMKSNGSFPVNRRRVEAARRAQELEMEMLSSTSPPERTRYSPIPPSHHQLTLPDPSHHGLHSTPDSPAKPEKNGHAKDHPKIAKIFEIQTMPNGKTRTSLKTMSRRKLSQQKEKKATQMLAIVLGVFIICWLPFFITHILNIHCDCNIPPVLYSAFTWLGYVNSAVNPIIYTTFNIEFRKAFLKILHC
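Primary screen. Calcium kinetics in induced HEK293 T-REx D2 cells: compound pre-addition 180 s, EC20 dopamine, 180 s more.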
D2 antagonist: HTS Assay for Allosteric Antagonists of the Human D2 Dopamine Receptor: Primary Screen for Antagonists; D(2) dopamine receptor (Homo sapiens), P14416; HEK293 TREx D2 cells, calcium flux, dopamine EC80; inhibition, % at 10 µM; 2% of 340,000 active; in the data active = inhibition above about 30%; inactive = below that, where a call was filed; note: 0% is about no effect
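Dopamine at EC80 is the agonist stimulus; test compounds precede it by 180 s. Calcium flux read kinetically in a force-coupled, inducible HEK293 T-REx D2 cell line.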
D2 ag-1: HTS Assay for Allosteric Agonists of the Human D2 Dopamine Receptor: Primary Screen for Agonists. D(2) dopamine receptor (Homo sapiens), P14416. 0.53% of 340,000 active. AID 485358, 2010. activation, % at 2 µM. HEK293 T-REx D2 cells, calcium flux agonist mode;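 active = activation over 3 SD above normal in the single-dose calcium agonist read, cut at about 30% in these data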; note: 0% is about no effect
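Agonism is scored from calcium flux in a force-coupled, inducible HEK293 cell line expressing D2, read kinetically for 180 s after compound addition against dopamine controls.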
D2 ag-2: Beta-Arrestin HTS for Positive Allosteric Modulators of the Human D2 Dopamine Receptor: Agonists; AID 624465, 2012; D(2) dopamine receptor (Homo sapiens), P14416; 0.084% of 360,000 active; DiscoveRx PathHunter D2 beta-arrestin, luminescence, 90 min; 100% = 57 uM dopamine signal; activation, % (test concentration not listed); in the data active = activation above about 40%
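DiscoveRx PathHunter D2 beta-arrestin cells (2,100/well) attached overnight, then compound-stimulated 90 min at 37 C in HBSS/10 mM HEPES/0.1% Tween-20 buffer; beta-galactosidase complementation read by luminescence after 1 h at ambient temperature. Dopamine 57 uM final (EC100) as control.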
D2 PAM-2: Beta-Arrestin HTS for Positive Allosteric Modulators of the Human D2 Dopamine Receptor: Potentiators | D(2) dopamine receptor (Homo sapiens), P14416 | DiscoveRx D2 beta-arrestin cells, luminescence, 90 min; 100% = 57 uM dopamine signal | potentiation, % (no concentration beside the values) | 0.23% of 360,000 active; in the data active = potentiation above about 50%
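PathHunter beta-arrestin assay in DiscoveRx D2 cells. Compounds were added with an EC20 of dopamine (50 nM final) for 90 min at 37 deg C. Luminescence was read 1 h after detection reagent, with 57 uM dopamine as the EC100 control.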
The depositor's hits bear a star; ? = inconclusive; / = no result shown; ! = a repeat was not active.

SMILES | D2 PAM-1 | D2 antagonist | D2 ag-1 | D2 ag-2 | D2 PAM-2
[O-][N+]1=c2ccc(Nc3ccccc3)cc2=NC12CCCCC2 | -14.2 | 32.5* | -0.9 | -4.2 | -21.4
O=C(CS(=O)(=O)c1cccc2nsnc12)NCc1ccc(Cl)cc1 | 2.9 | / | -0.5 | / | /
CCCOc1cc(C)c(Cl)cc1S(=O)(=O)N(CC)CC | 3.0 | 7.3 | -0.9 | -5.4 | -21.6
CC1=C(c2ccc(C(C)C)cc2)S(=O)(=O)N=C1N1CCC(C(=O)NCc2ccccc2)CC1 | 14.3 | / | / | / | /
CC1CC1c1ccc(/C=C(\C#N)C(=O)Nc2ccccc2Cl)o1 (configuration not stated) | / | / | / | 1.7 | -8.2
COc1ccc(-n2c(O)c(/C=N/NS(=O)(=O)c3ccc(C)cc3)c3ccccc3c2=O)cc1OC | 1.4 | 14.6 | 20.4 | -3.6 | -1.8
COc1ccccc1N1CCN(C(=O)Cn2c(=O)nc(-c3ccccc3)c3ccccc32)CC1 | 6.2 | / | 1.9 | / | /
CCc1ccc(NCc2cc3cc4c(cc3n(CC(=O)Nc3ccccc3Cl)c2=O)OCO4)cc1 | -2.3 | / | 5.6 | / | /
COCCCNS(=O)(=O)c1ccc2c(c1)OCCO2 | 2.9 | 34.4* | -0.2 | -1.9 | -4.9
Cc1cccc(OCc2nc(CC(=O)Nc3ccc(Cl)cc3)cs2)c1 | 0.2 | / | -1.2 | / | /
CCN(C(=O)COC(=O)/C(C#N)=C/c1ccc(OC)cc1)C1CCS(=O)(=O)C1 (configuration not stated) | -16.1 | 35.6* | -0.2 | -3.0 | 1.9
CCc1ccc(NC(=S)NC2CC3CCCC(C2)N3Cc2ccccc2)cc1 (configuration not stated) | 7.8 | 40.3* | 0.0 | -2.3 | -20.5
COc1ccc(C(C)(C)C)cc1NC(=O)CCCn1c(=O)oc2ccccc21 | -28.4 | 50.8* | -2.0 | -3.1 | -22.0
CCOc1ccc(OCCOCCN2CCc3ccccc3C2)cc1 | -20.0 | 68.4* | 12.9 | -0.4 | -44.9
O=[N+]([O-])c1ccccc1OCCCNCc1ccccc1 | -17.3 | 37.6* | 0.4 | -3.5 | -18.9
CCC(O)(CCN1CCCCC1)c1ccccc1 (configuration not stated) | -2.2 | -3.6 | -0.1 | -2.6 | -14.0
CCn1cc(C(=O)NCCc2ccc(Cl)cc2)c(=O)c2cc(S(=O)(=O)N(C)C)ccc21 | 6.9 | -8.8 | -0.2 | 1.4 | -3.8
CCC1=C(OC(=O)N(CC)CC)N2C(=O)OC(=NCC(=O)OC)[C@]2(Cc2ccccc2)[C@H]2C1=CC[C@H]1C(=O)NC(=O)[C@H]12 | -0.5 | 53.2* | 0.5 | -4.1 | -6.4
Cc1ccccc1C(=O)Nc1c(C)nc(Nc2ccccc2)nc1Nc1ccccc1 | 4.7 | / | 0.1 | / | /
Cc1ccc(CNc2nc3ccccc3n3nnnc23)cc1 | -4.4 | -11.3 | 0.8 | -1.2 | 52.0*
Cn1c2ccccc2c(=O)c2c(=O)n(Cc3ccco3)c(-c3ccc(F)cc3)nc21 | 9.5 | -7.1 | -1.3 | -3.9 | -7.2
O=C(O)c1ccc(/C=N/n2cc(-c3ccccc3)[nH]c2=S)cc1 | -5.2 | -3.1 | -1.0 | -5.8 | -18.3
Cc1ccc(/C=N/N2CCN(c3ccccn3)CC2)cc1 | 12.6 | -15.4 | 1.5 | -0.9 | -8.5
CC1CCN(CCCCOc2ccccc2[N+](=O)[O-])CC1 | -25.6 | 79.8* | 0.6 | 0.4 | -27.8
COc1ccccc1N1CCN(CCC(=O)Nc2cccc(F)c2)CC1 | -31.7 | / | 20.7 | 2.2 | -41.6
c1ccc(OCCOCCN2CCc3ccccc3C2)cc1 | -24.8 | 64.9* | -0.8 | -5.0 | -9.1
COc1ccc(N2C(=O)CCC2=O)cc1 | 16.9 | 34.1* | 0.4 | -1.6 | 4.4
O=C(CSc1nnc(NC(=O)c2cccc(F)c2)s1)NCC1CCCO1 (configuration not stated) | 10.5 | / | / | -1.0 | -3.4
CCOC(=O)c1[nH]c2ccccc2c1NC(=S)Nc1ccccc1 | 16.1 | 5.4 | 0.7 | ? | 13.0
Cc1cccc(N(C)S(=O)(=O)c2ccc3c(c2)C(C)(C)C(=O)N3C)c1 | 2.7 | 40.9* | -0.5 | 3.6 | -1.0
